Reference: the supplement of paper PMC12350171
Counter-ions that a name gives are not always drawn.

System: P. vulgatus WT
Test: growth AUC normalised to DMSO control (median) (fraction of control); higher = less growth inhibition, active = hit call of the paper
Settings: 20 µM;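 active = normalised median growth AUC below 0.1 of DMSO control; inactive = AUC 0.1 or higher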
How it was run: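 In 96-well plates of mGAM seeded at OD578 0.01, strains that had been passaged twice overnight without oxygen were exposed to approved-drug library compounds at 20 μM with 1% DMSO. Hourly OD578 readings were taken for 24 h in an anaerobic incubator. The trapezoidal-rule area under the curve, with curves truncated at entry into stationary phase, was expressed relative to same-plate vehicle wells as the median of three biological replicates.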
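Also: active when median AUC fell below 0.1.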

SMILES | growth AUC normalised to DMSO control
O=C(Cn1c(=O)sc2ccc(Cl)cc21)N1CCN(CCO)CC1 [Tiaramide Hydrochloride] | 1.04 (inactive)
O=P(O)(O)C(O)(Cn1ccnc1)P(=O)(O)O [Zoledronic acid hydrate] | 0.988 (inactive)
O=C(O)CCNC(=O)c1ccccc1 [Betamipron] | 1.04 (inactive)
Cc1cn(-c2cc(NC(=O)c3ccc(C)c(Nc4nccc(-c5cccnc5)n4)c3)cc(C(F)(F)F)c2)cn1 [Nilotinib] | 1.05 (inactive)
OC(CNCC(O)C1CCc2cc(F)ccc2O1)C1CCc2cc(F)ccc2O1 (centres undefined) [Nebivolol hydrochloride] | 1.01 (inactive)
N#C/C(=C1/SCC(c2ccccc2Cl)S1)n1ccnc1 (centres undefined) [Lanoconazole] | 1.08 (inactive)
Nc1ccc2cc3ccc(N)cc3nc2c1 [Proflavine hemisulfate] | 0.995 (inactive)
COc1ccc2cc1Oc1ccc(cc1)C[C@H]1c3c(cc4c(c3Oc3cc5c(cc3OC)CCN(C)[C@@H]5C2)OCO4)CCN1C [Cepharanthine] | 0.973 (inactive)
COc1cc2c(cc1OC)CC(=O)N(CCCN(C)C[C@H]1Cc3cc(OC)c(OC)cc31)CC2 [Ivabradine hydrochloride] | 0.997 (inactive)
CC(C)C(=O)OCC(=O)[C@@]12O[C@H](C3CCCCC3)O[C@@H]1C[C@H]1[C@@H]3CCC4=CC(=O)C=C[C@]4(C)[C@H]3[C@@H](O)C[C@@]12C [Ciclesonide] | 1.02 (inactive)
CCOC(=O)c1c(N)sc2c1CCN(Cc1ccccc1)C2 [Tinoridine hydrochloride] | 0.852 (inactive)
O=C(Oc1cccc2cccnc12)c1ccccc1 [Benzoxiquine] | 0.934 (inactive)
CC1=NN(c2ccccc2)C(=O)C1 [Edaravone] | 1.01 (inactive)
COc1ccc(C(=O)CC(=O)c2ccc(C(C)(C)C)cc2)cc1 [Avobenzone] | 0.911 (inactive)
CCCCc1oc2ccc(NS(C)(=O)=O)cc2c1C(=O)c1ccc(OCCCN(CCCC)CCCC)cc1 [Dronedarone hydrochloride] | 1.03 (inactive)
CCC[C@@H]1C[C@@H](C(=O)N[C@@H]([C@H]2O[C@H](SC)[C@H](OP(=O)(O)O)[C@@H](O)[C@H]2O)[C@H](C)Cl)N(C)C1 [Clindamycin Phosphate] | 0.895 (inactive)
O=C1[C@H]2CCCC[C@H]2C(=O)N1CCCCN1CCN(c2nsc3ccccc23)CC1 [Perospirone hydrochloride] | 0.986 (inactive)
CCN(CC)CCOCCOC(=O)C(CC)(CC)c1ccccc1 [Oxeladin citrate] | 0.98 (inactive)
O=C(O)c1cc(=O)[nH]c(=O)[nH]1 [Orotic acid] | 0.993 (inactive)
CC(=O)Oc1ccc(C(=C2CCCCC2)c2ccc(OC(C)=O)cc2)cc1 [Cyclofenil] | 0.904 (inactive)

SMILES | growth AUC normalised to DMSO control
CC(COc1ccccc1)NN (centres undefined) [Phenoxypropazine dihydrochloride] | 1.08 (inactive)
CCCCOCCOCCOCc1cc2c(cc1CCC)OCO2 [Piperonyl butoxide] | 1.05 (inactive)
Cc1nc2ccccc2n1Cc1ccc(Cl)cc1 [Chlormidazole] | 0.95 (inactive)
CS(=O)(=O)c1ccc([C@@H](O)[C@@H](CF)NC(=O)C(Cl)Cl)cc1 [Florfenicol] | 0.00788 (active)
Nc1c2ccccc2nc2ccccc12 [Aminacrine] | 1.02 (inactive)
CN(C)C(=O)COC(=O)Cc1ccc(OC(=O)c2ccc(NC(=N)N)cc2)cc1 [Camostat mesylate] | 1.03 (inactive)
CC(C)C[C@H](NC(=O)[C@@H](O)[C@H](N)Cc1ccccc1)C(=O)O [Ubenimex] | 0.535 (inactive)
CCCC(=O)N1CCCN(c2nc(N)c3cc(OC)c(OC)cc3n2)CC1 [Bunazosin hydrochloride] | 1.01 (inactive)
C=C1[C@H](CO)[C@@H](O)C[C@@H]1n1cnc2c(=O)[nH]c(N)nc21 [Entecavir] | 0.996 (inactive)
CC(=O)OCC(=O)[C@@]1(O)CC[C@H]2[C@@H]3CCC4=CC(=O)C=C[C@]4(C)[C@@]3(F)[C@@H](O)C[C@@]21C [Isoflupredone acetate] | 0.986 (inactive)
O=C(O)CNC(=O)c1ccccc1 [Hippuric acid] | 1.05 (inactive)
O=C(O)Cc1ccccc1Oc1ccc(Cl)cc1Cl [Fenclofenac] | 1.05 (inactive)
CNCC[C@@H](Oc1cccc2ccccc12)c1cccs1 [(R)-Duloxetine hydrochloride] | 0.993 (inactive)
CCN1CC(CCN2CCOCC2)C(c2ccccc2)(c2ccccc2)C1=O (centres undefined) [Doxapram hydrochloride] | 1.03 (inactive)
CC[N+]1(CC)CCC(=C(c2ccccc2)c2ccccc2)C1C (centres undefined) [Prifinium Bromide] | 0.989 (inactive)
Cc1ccc(Nc2c(F)cccc2Cl)c(CC(=O)O)c1 [Lumiracoxib] | 1.01 (inactive)
NC(=O)[C@@H]1CCCN1C(=O)[C@H](Cc1c[nH]cn1)NC(=O)[C@@H]1CCC(=O)N1 [Thyrotropin-Releasing Hormone] | 1.04 (inactive)
CC(=O)c1cc2cccc(OCC(O)CNC(C)C)c2o1 (centres undefined) [Befunolol] | 1.06 (inactive)
CN1CC(=O)N2[C@H](c3ccc4c(c3)OCO4)c3[nH]c4ccccc4c3C[C@@H]2C1=O [Tadalafil] | 0.845 (inactive)
